# Test results from the supplement of paper PMC11417369.
# In all, about 25,000 sequences were measured (“ln(normalized median fluorescence intensity)”: median about 9.3, highest 2% from about 10 on). Shown is part of a subset that was picked to be rich in the highest values.
# Test system: PF3D7_0420300 AP2 domain 1 (GST-tagged)
# Assay: gcPBM binding intensity (ln(normalized median fluorescence intensity)); higher = stronger DNA binding
# Method in brief: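 Each value is the highest Masliner-normalised natural-log median intensity across replicate spots of either orientation of a probe. The probes were primer-extended double-stranded 36-bp intergenic genomic sequences on an Agilent 4 × 180k array, alongside negative controls, exposed for 1 h to GST-tagged P. falciparum DNA-binding domains expressed in E. coli. Bound protein was picked up with Alexa488 anti-GST antibody and scanned at 488 nm.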
row,Sequence,gcPBM binding intensity (ln)
1,ATGTATATGTCTATATGTACTTATATTTTATTTTTT [XGTACX_site5902],9.37
2,GCAACAAAAAATCAGACATGCATTTTAAAATGAATA [TGCATGCA_site846],9.14
3,AAAAAAAAAAAAAAAACACACACATATATATATATA [CACACA_site8571],9.51
4,TTTACTTTCCCAAGTTGTACTGCTTCTAAGCTTTTT [XGTACX_site2708],9.21
5,CATATACAGAAACACACACACACATAAATAAATATA [CACACA_site1343],10.3
6,AAAAAAAAAAAATAATGTACATATGTATTTGAGAAA [XGTACX_site3572],9.23
7,TTTCTTTTTTTTTTTATTTACCTGAATTATGTATTA [TGCATGCA_negctrl_site345],9.24
8,AATAGTAAAAGATATACACACACCAAAAAATAGAAT [CACACA_site2289],10.3
9,AATAAATATAAATACACACCCATATATATATATATA [CACACA_site5436],9.45
10,TACAGACATAGACACACACACACGCATAAAAAAAAA [CACACA_site6820],10.1
11,TATTTTTCCATATGCACACACACCGTATATATAATA [CACACA_site1127],10
12,AATAATATATTTAGGGGTACATAATAATATATTTTA [XGTACX_site8366],9.27
13,TGATTCATTGATAAGGGTACATTTATAATTATGATA [XGTACX_site6319],9.02
14,GGCATACACGGACACACACACACACCGACATATATA [CACACA_site4493],10.3
15,TACATAAATTAAAACACACACACACCCAAAAAAAAA [CACACA_site2261],10.1
16,TACATACATACATACATACACACATATATATATATA [CACACA_site1996],9.45
17,TATACACCCTAAAATACACACACACCCACCCATATA [CACACA_site9380],10.3
18,ATAATGTGTTAGGCGTGTACACAATTGTATGGTTTA [XGTACX_site2377],9.45
19,AAAAAAAAAAGACACACACACACATACACATACATA [CACACA_site7362],10.2
20,CACCCACACCAACACACACACATATATATATATATA [CACACA_site362],10.1
21,AAATAATATAAACATACACACACACCGATATATATA [CACACA_site8945],10.2
22,TATATATATTTATGCACACAAAATATATTATATAAT [CACACA_site5955],9.27
23,ATTTATATATATCATACACACTAATATGTATATTAT [CACACA_site5816],9.42

row,Sequence,gcPBM binding intensity (ln)
1,ATAAAAATAACATATAAACACACATATATATATATA [CACACA_site9267],9.35
2,TATATTATGACCACCACACACCTATACACATAACAT [CACACA_site7199],9.62
3,TACAGACTAAAATACACACACACACGCACATATATA [CACACA_site7875],10.2
4,ACCCATAAAAAGGATACACACACACCCACCCATATA [CACACA_site8205],10.4
5,AAAAAAAAAAGAAACACACACATATATATATAGAAT [CACACA_site1777],10.1
6,TACACATACAGACATACACACATACACATATACACA [CACACA_site6918],9.88
7,CATACATACGGACACACACACATATATATATATATA [CACACA_site5598],9.97
8,TATATATAGAAACACACACACATATATATATATATA [CACACA_site773],9.74
9,TTAGATATAAAAGCATGTACTTGTATAAAATATATA [XGTACX_site8272],9.16
10,CATATTTTTTCTTAAACACACACATATATATATATA [CACACA_site8920],9.61
11,CACACGCACAGACACACACACACACGGATATAAATA [CACACA_site6301],10.2
12,AAAAATATAATATAATGTACACATAAACAAAAAAAA [XGTACX_site3658],9.58
13,TTATAATCAATGAATACACACATATATTTAATTAAT [CACACA_site3613],9.47
14,ATATTATTTTAAAGTACACACATATATTGATATATA [CACACA_site7153],9.39
15,TATATATATATATATATATATATATATATATATATT [CACACA_negctrl_site1440],8.8
16,TAAAACATAAGAGACACACACACATATATATATATA [CACACA_site3643],9.9
17,TTCCCATGTAATATTAAACACACACCCATATAACAC [CACACA_site7905],9.76
18,CAAACAAACAGACACACACACACACCCAAAAATGAT [CACACA_site2430],10.4
19,ATAATTACAAAATAAACACACATATAGATTTATATG [CACACA_site6343],9.6
20,TAATTTTTTTTAAATACACACTGAAATGTGAATTTT [CACACA_site4476],8.96
21,TAAAAAAGAACAGAAACACACAAATAAAATAAAATT [CACACA_site1758],10
22,ATATATGCATATATATGTACATATATATATATATAT [XGTACX_site7403],9.22
23,AAAAAAATAAAGGATATACACACTAATTATATATAT [CACACA_site2812],9.64

row,Sequence,gcPBM binding intensity (ln)
1,GTTTCCTTAATATTCACACACATATCTATAATATAT [CACACA_site6959],9.87
2,ATATATATATATATATGTACACATATATATACTCAC [XGTACX_site8043],9.37
3,AAAAATAAAAATTGCACACTAAAAAATTACGCACGA [CACACA_site3418],9.59
4,TATAAGAGAATATATACACACAAAAATATATACAGT [CACACA_site1668],9.89
5,TATAATCCATAAGAAGCACACACATATATATATATT [CACACA_site8394],9.76
6,TAATATATGTATTGCACACCTATAACCATTATTTCT [CACACA_site1498],9.51
7,TATTGTAGAGGCAAAAGTACACATTTAATAATTTCC [XGTACX_site1151],9.23
8,CCACAGGATTGGTTCAAACACACATATTATATGACT [CACACA_site661],9.39
9,ATTTTTCTTTTATTAACACACATATAAATAAATACA [CACACA_site2876],9.22
10,TATGGTAACATATGCTGTACAATATAATATGTTTAA [XGTACX_site1601],9.11
11,TTAATATAACTTTTTGCACACTTAATTTTTTTTTTT [CACACA_site3364],9.44
12,CATATAAAAATGTGCACACACACACCGATATATATT [CACACA_site4940],10.1
13,CATACACCCATACATACACACATACAGATATATATA [CACACA_site5123],9.74
14,TATACACCCGGACACACACACATATATATATATATA [CACACA_site5030],9.94
15,GTTTGGTGGTGTTTTGGTACGTACGGGGGTGTATGT [XGTACX_site1211],10.1
16,CATACATACATACATACACACATACAGATATATATA [CACACA_site4890],9.84
17,CACACGCACAGACACACACACACATATAAATATGTA [CACACA_site6300],10.1
18,AAGGATCACCCACAAACACACATATATATATATATA [CACACA_site559],9.76
19,CATAAAATATAAAACACACACACATATATTTATATA [CACACA_site6247],10
20,TTATATATTAAGAAATGTACGAAAAAAAAAATTATA [XGTACX_site3893],9.2
21,TATAAAAAATATAATTGTACATAAAGGTTAAAATGT [XGTACX_site6138],9.47
22,TATATACACGCACATACACACAAATAAAAAAACACC [CACACA_site7578],9.93
23,TAAAAAAAAAAAAAAACACACATATAAATATTTATA [CACACA_site6702],9.45

row,Sequence,gcPBM binding intensity (ln)
1,AAAAAAAAAAAAAAAACACACAGAAATATATATATA [CACACA_site4611],9.55
2,AACAAACACAGACACACACACACACCCAAATGATTA [CACACA_site2431],10.2
3,AACATATACACGAACACACACACATATATATATATA [CACACA_site502],10.1
4,GGATATAACAAACACACACACACATATATATATATT [CACACA_site4141],10.2
5,TTCGGAAAAATTAAAGCACACAAAAAAAAATAAAAA [CACACA_site8296],9.45
6,TAATAGTTATAAAATACACACCAGGCATGATAAATG [CACACA_site4335],9.5
7,AACATACATAAACACACACACACACCCACAGAGACA [CACACA_site4430],10.4
8,ATACATATATACATATGTACATATATATATATATAT [XGTACX_site8206],9.3
9,AAATATATACTACCGATGCACTAAATATAAACACAT [GTGCAC_site9777],9.67
10,TTTATTTTATCATTTGCACACGCACGCCCACATAAA [CACACA_site353],9.4
11,CACAGATAAATTAACACACACACACCCATATATATA [CACACA_site3960],10.1
12,TAAAAAGGAAAACACACACACACATATATATATATA [CACACA_site3588],9.9
13,TTATTTTTTCAAGAATGTACTTACGAATTGTCGTAT [XGTACX_site1363],8.78
14,CTTATATTAAAACACACACACGCACAAAACAGAAAT [CACACA_site1462],10.2
15,AAAAAATATATATTAACACACACACTAATAAAAAAA [CACACA_site8366],10
16,AAGATAAAATAATAAAGTACACATATAAATTGAAAA [XGTACX_site2113],9.42
17,ATTGGACTATAAATAGGTACACATATATATATATAT [XGTACX_site7562],9.59
18,TAATATATGTTATATACACACATATAAATATAAATA [CACACA_site6339],9.2
19,TATAACAAATAAAAATGTACATATATATAATATATA [XGTACX_site6173],9.38
20,CACAGACACGGACACACACACACACCGATATATATA [CACACA_site4353],10.3
